In PubChem BioAssay AID2533 (National Center for Advancing Translational Sciences (NCATS), 2010):
Where “and” joins values, the source holds several entries; their conditions need not be identical. Equal values may be shown once. Inconclusive results are not listed. Where a call stands in place of a potency, no number is given. Calls of active or inactive are those of the source. Calls come from the whole dose curve; as a rule, active = well fitted activation curve with a large enough effect; inconclusive = small, poorly fitted or top-dose-only effect; inactive = flat fitted curve, though single readings scatter.

The compounds below were run against Pyruvate kinase PKM (Homo sapiens) (UniProt P14618) (assay: Confirmation Concentration-Response Assay for Activators of Human Muscle isoform 2 Pyruvate Kinase: for Probe SAR). Settings: purified PKM2, ATP generation, Kinase-Glo luminescence; series mostly up to 57.5 µM.
In short: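 Purified hPK-M2 at 0.1 nM final converted ADP (0.1 mM) and PEP (0.5 mM) to ATP over 1 hour at room temperature in imidazole buffer, pH 7.2. ATP formed was measured by Kinase-Glo luminescence, normalized to no-enzyme and uninhibited controls.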
Note: nearly all actives have a fitted effect of over 60% in size.
Potency is the fitted concentration of half-maximal effect.

Pyruvate kinase PKM (Homo sapiens), sequence (P14618 whole entry, looked up, canonical isoform): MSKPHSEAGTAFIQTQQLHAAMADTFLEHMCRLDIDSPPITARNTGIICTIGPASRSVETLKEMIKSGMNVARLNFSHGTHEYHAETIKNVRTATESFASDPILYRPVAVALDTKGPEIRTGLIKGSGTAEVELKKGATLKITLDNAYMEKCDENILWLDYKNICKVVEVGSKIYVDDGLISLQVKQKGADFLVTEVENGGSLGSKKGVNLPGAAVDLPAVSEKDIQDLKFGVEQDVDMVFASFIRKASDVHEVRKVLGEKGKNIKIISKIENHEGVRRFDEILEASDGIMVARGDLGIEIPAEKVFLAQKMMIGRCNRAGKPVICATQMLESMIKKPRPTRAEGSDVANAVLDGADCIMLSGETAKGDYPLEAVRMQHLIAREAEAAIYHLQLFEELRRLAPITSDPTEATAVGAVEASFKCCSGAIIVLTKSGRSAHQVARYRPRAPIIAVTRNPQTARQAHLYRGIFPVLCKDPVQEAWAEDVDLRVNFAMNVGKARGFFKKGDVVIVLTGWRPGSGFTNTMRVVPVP

SMILES	Potency
CC(=O)Nc1cccc(OC2=NS(=O)(=O)c3ccccc32)c1	inactive
O=C1CCc2cc(S(=O)(=O)Nc3ccc4ncccc4c3)ccc2N1	inactive
O=C1c2ccccc2C(=O)N1c1ccc(Cl)cc1	inactive
COc1cc(F)c(S(=O)(=O)N2CCCN(S(=O)(=O)c3ccc(NC(C)=O)cc3)CC2)c(F)c1	16300 nM (active)
Cc1ccc(C)c(OC2=NS(=O)(=O)c3ccccc32)c1	inactive
Cc1cc(C)n2c(Nc3ccccc3)c(-c3ccc(C)o3)nc2n1	16300 nM (active)
Cc1ccn2c(NCc3ccco3)c(-c3ccccc3)nc2c1	inactive
O=S1(=O)N=C(Sc2ccc3c(c2)OCCO3)c2ccccc21	inactive
Cc1ccc(NS(=O)(=O)c2ccc3c(c2)CCC(=O)N3)cc1Cl	326 nM (active)
Cc1ccc(NC(=O)c2ccc3c(c2)CCC(=O)N3)cc1C	inactive
CNc1cccc(S(=O)(=O)N2CCN(S(=O)(=O)c3ccc4c(c3)OCCO4)CC2)c1	259 nM (active)
Cc1ccc(-c2nc3cccc(C)n3c2Nc2ccc(F)cc2)o1	inactive
O=S1(=O)N=C(N2CCOCC2)c2ccccc21	inactive
O=[S+]1([O-])N=C(Oc2cccnc2)c2ccccc21	inactive
Nc1cccc(S(=O)(=O)N2CCN(S(=O)(=O)c3c(F)cccc3F)CC2)c1	130 nM (active)
O=C(O)c1ccccc1SC1=NS(=O)(=O)c2ccccc21	32600 nM [inhibitor] (active)
Cn1c2cc(S(C)=O)sc2c2cnn(Cc3cccc(O)c3)c(=O)c21 (configuration not stated)	130 nM (active)
Cc1ccc(NS(=O)(=O)c2ccc(N3CCCC3=O)cc2)cc1C	inactive
O=C1c2ccccc2C(=O)N1C1CCCCC1	inactive

SMILES	Potency
CCNc1cccc(S(=O)(=O)N2CCN(S(=O)(=O)c3ccc4c(c3)OCCO4)CC2)c1	81.9 nM (active)
O=C1CCc2cc([S+](=O)([O-])NC3CCOCC3)ccc2N1	inactive
COc1cc(F)c(S(=O)(=O)N2CCCN(S(=O)(=O)c3cccc(N)c3)CC2)c(F)c1	1.16 µM (active) and 1.46 µM (active)
Cc1ccc2nc(-c3ccc(C)o3)c(NC3CCCC3)n2c1	inactive
O=C1c2ccccc2C(=O)N1c1cccc(O)c1	inactive
COC(=O)c1ccccc1S(=O)(=O)Nc1cc(=O)c2ccccc2[nH]1	inactive
O=C1CCc2cc(S(=O)(=O)Nc3cccc(C(F)(F)F)c3)ccc2N1	13000 nM (active)
O=C1c2ccccc2C(=O)N1c1cccc2cnccc12	inactive
Cc1ccc(NS(=O)(=O)c2cc3c(cc2N(C)C)NC(=O)CC3)cc1C	366 nM (active)
O=S(=O)(c1ccc2c(c1)OCCO2)N1CCN(S(=O)(=O)c2c(F)cccc2F)CC1	517 nM (active) and 183 nM (active) and 291 nM (active)
O=C1CCc2cc(S(=O)(=O)Nc3ccncc3)ccc2N1	inactive
CNc1cccc(S(=O)(=O)N2CCCN(S(=O)(=O)c3ccc4c(c3)OCCO4)CC2)c1	103 nM (active)
Cc1ccc(Nc2c(-c3ccc(C)o3)nc3cccc(C)n23)cc1	inactive
COc1cc(N2C(=O)c3ccccc3C2=O)c2ncccc2c1	inactive
Cc1c(Cl)cccc1NS(=O)(=O)c1cc2c(cc1F)NC(=O)CC2	3660 nM (active)
O=S1(=O)N=C(Oc2ccccc2Br)c2ccccc21	inactive
N#Cc1ccccc1OC1=NS(=O)(=O)c2ccccc21	inactive
CC(=O)Nc1cccc(S(=O)(=O)N2CCCN(S(=O)(=O)c3ccc4c(c3)OCCO4)CC2)c1	1300 nM (active)
